Measurements published in the supplement of paper PMC8007513.
Structures can show the parent of a compound that is named as a salt. ± gives the standard error. About 130 (10%) of roughly 1,300 compounds showed an effect of 50% or more. The full list was thinned out, with strong results kept by preference.

System: Trichoderma virens ATCC 9645
Assay: growth yield (OD600) with compound + IPBC relative to untreated control; higher = less growth inhibition
Settings: compound concentration: 100 uM, IPBC concentration: 200 ng/ml
Procedure, shortened: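 Spores of Trichoderma virens ATCC 9645, taken from potato dextrose agar plates grown for 7 days, were suspended at 15,000 spores ml^−1 in potato dextrose broth. In 96-well plates, 100 μl aliquots held library compounds at 100 μM final, either alone or together with a biocide at 200 ng ml^−1, and were grown at 30 °C. A BioTek EL800 read OD600 at 40 h and 72 h. Growth values are given relative to the control lacking both agents and are means of duplicate screens.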

Q: What does the source list for `Nc1nc(/C(=C/CC(=O)O)C(=O)N[C@@H]2C(=O)N3C(C(=O)O)=CCS[C@H]23)cs1` [Ceftibuten] + CCCCNC(=O)OCC#CI [3-iodo-2-propynyl butylcarbamate (IPBC)]?
A: growth yield (40 h): 92.4 ± 4.8%; growth yield (72 h): 94 ± 3.1%

Q: Which growth yield (40 h) does the source give for `CN(CCOc1ccc(CC2SC(=O)NC2=O)cc1)c1ccccn1` (configuration not stated) [Rosiglitazone Hydrochloride] + CCCCNC(=O)OCC#CI [3-iodo-2-propynyl butylcarbamate (IPBC)] here?
A: 76.4 ± 7.5%

Q: And the growth yield (72 h)?
A: 82.6 ± 6.1%

Q: How did the growth yield (40 h) turn out when `CC(C)C[C@H](CN)CC(=O)O` [Pregabalin] + CCCCNC(=O)OCC#CI [3-iodo-2-propynyl butylcarbamate (IPBC)] was run?
A: 85.3 ± 0.79%

Q: What about the growth yield (72 h) of the same molecule?
A: 89.14 ± 0.21%

Q: Which growth yield (40 h) does the source give for `CN(C)CCOc1ccc(/C(=C(/CCCl)c2ccccc2)c2ccccc2)cc1` [Toremifene] + CCCCNC(=O)OCC#CI [3-iodo-2-propynyl butylcarbamate (IPBC)] here?
A: 3.49 ± 0.95%

Q: And the growth yield (72 h)?
A: 3.15 ± 0.42%

Q: How did the growth yield (40 h) turn out when `CCN(CC)CCOc1ccc(C(=C(Cl)c2ccccc2)c2ccccc2)cc1` [Clomiphene citrate (Z,E)] + CCCCNC(=O)OCC#CI [3-iodo-2-propynyl butylcarbamate (IPBC)] was run?
A: 3.02 ± 0.16%

Q: And the growth yield (72 h)?
A: 2.94%

Q: How did the growth yield (40 h) turn out when `N=C(NCCCCCCNC(=N)NC(=N)Nc1ccc(Cl)cc1)NC(=N)Nc1ccc(Cl)cc1` [Chlorhexidine] + CCCCNC(=O)OCC#CI [3-iodo-2-propynyl butylcarbamate (IPBC)] was run?
A: 4.61 ± 0.16%

Q: What about the growth yield (72 h) of the same molecule?
A: 3.67 ± 0.32%

Q: Which results are given for `CC(C)NC(=N)NC(=N)Nc1ccc(Cl)cc1` [Proguanil hydrochloride] + CCCCNC(=O)OCC#CI [3-iodo-2-propynyl butylcarbamate (IPBC)]?
A: growth yield (40 h): 92.8 ± 2.2%; growth yield (72 h): 104 ± 1.8%

Q: With `Oc1ccc(OCc2ccccc2)cc1` [Monobenzone] + CCCCNC(=O)OCC#CI [3-iodo-2-propynyl butylcarbamate (IPBC)] as the molecule, how does the growth yield (40 h) read?
A: 50.7 ± 6.5%

Q: What about the growth yield (72 h) of the same molecule?
A: 63 ± 4.3%

Q: Which growth yield (40 h) does the source give for `COc1cc(C(=O)NCc2ccc(OCCN(C)C)cc2)cc(OC)c1OC` [Trimethobenzamide hydrochloride] + CCCCNC(=O)OCC#CI [3-iodo-2-propynyl butylcarbamate (IPBC)] here?
A: 90.2 ± 1.3%

Q: What about the growth yield (72 h) of the same molecule?
A: 91.3 ± 2.8%

Q: How did the growth yield (40 h) turn out when `CCCCOC(=O)c1ccc(O)cc1` [Butylparaben] + CCCCNC(=O)OCC#CI [3-iodo-2-propynyl butylcarbamate (IPBC)] was run?
A: 27.5 ± 1.8%

Q: And the growth yield (72 h)?
A: 46.9 ± 3.2%

Q: With `CCCCN(CCCC)CCCOC(=O)c1ccc(N)cc1` [Butacaine] + CCCCNC(=O)OCC#CI [3-iodo-2-propynyl butylcarbamate (IPBC)] as the molecule, how does the growth yield (40 h) read?
A: 106 ± 9.2%

Q: And the growth yield (72 h)?
A: 105 ± 8.7%

Q: With `COc1ccc([C@@H]2Sc3ccccc3N(CCN(C)C)C(=O)[C@@H]2OC(C)=O)cc1` [Diltiazem hydrochloride] + CCCCNC(=O)OCC#CI [3-iodo-2-propynyl butylcarbamate (IPBC)] as the molecule, how does the growth yield (40 h) read?
A: 80.85 ± 0.48%

Q: What about the growth yield (72 h) of the same molecule?
A: 88.4 ± 2.2%

Q: Which growth yield (40 h) does the source give for `CCCOc1ccccc1-c1nc2[nH]nnc2c(=O)[nH]1` [Zaprinast] + CCCCNC(=O)OCC#CI [3-iodo-2-propynyl butylcarbamate (IPBC)] here?
A: 87.2 ± 0.79%

Q: What about the growth yield (72 h) of the same molecule?
A: 98.7 ± 1.1%

Q: Which growth yield (40 h) does the source give for `NNc1nncc2ccccc12` [Hydralazine hydrochloride] + CCCCNC(=O)OCC#CI [3-iodo-2-propynyl butylcarbamate (IPBC)] here?
A: 120 ± 6.8%

Q: What about the growth yield (72 h) of the same molecule?
A: 125 ± 11%

Q: What does the source list for `C#C[C@]1(O)CC[C@H]2[C@@H]3[C@H](C)CC4=C(CCC(=O)C4)[C@H]3CC[C@@]21C` [Tibolone] + CCCCNC(=O)OCC#CI [3-iodo-2-propynyl butylcarbamate (IPBC)]?
A: growth yield (40 h): 80.1 ± 2.9%; growth yield (72 h): 90.09 ± 0.1%

Q: What does the source list for `CN1CCN(C2=Nc3ccccc3Oc3ccc(Cl)cc32)CC1` [Loxapine succinate] + CCCCNC(=O)OCC#CI [3-iodo-2-propynyl butylcarbamate (IPBC)]?
A: growth yield (40 h): 71.8 ± 2.2%; growth yield (72 h): 91.87 ± 0.84%

Q: How did the growth yield (40 h) turn out when `CCCCOC(=O)c1ccc(N)cc1` [Butamben] + CCCCNC(=O)OCC#CI [3-iodo-2-propynyl butylcarbamate (IPBC)] was run?
A: 53.53 ± 0.16%

Q: And the growth yield (72 h)?
A: 70.7 ± 3.4%

Q: `CN(C)CCOC(=O)COc1ccc(Cl)cc1` [Meclofenoxate hydrochloride] + CCCCNC(=O)OCC#CI [3-iodo-2-propynyl butylcarbamate (IPBC)] was tested. Which growth yield (40 h) did it give?
A: 93.2 ± 3.3%

Q: What about the growth yield (72 h) of the same molecule?
A: 96.7 ± 2.1%

Q: How did the growth yield (40 h) turn out when `N[C@@H]1CCCCN(c2c(F)cc3c(=O)c(C(=O)O)cn(C4CC4)c3c2Cl)C1` [Besifloxacin hydrochloride] + CCCCNC(=O)OCC#CI [3-iodo-2-propynyl butylcarbamate (IPBC)] was run?
A: 88.5 ± 2.7%

Q: And the growth yield (72 h)?
A: 88.1 ± 2.7%

Q: With `CCN(CC)CCNC(=O)c1cc(Br)c(N)cc1OC` [Bromopride] + CCCCNC(=O)OCC#CI [3-iodo-2-propynyl butylcarbamate (IPBC)] as the molecule, how does the growth yield (40 h) read?
A: 92.6 ± 14%

Q: And the growth yield (72 h)?
A: 93.8 ± 7.5%

Q: Which results are given for `COc1ccc(C(=O)NCc2ccc(OCCN(C)C)cc2)cc1OC` [Itopride] + CCCCNC(=O)OCC#CI [3-iodo-2-propynyl butylcarbamate (IPBC)]?
A: growth yield (40 h): 107 ± 1.1%; growth yield (72 h): 102%

Q: Which growth yield (40 h) does the source give for `CC(=O)N(CC(C)C(=O)O)c1c(I)cc(I)c(N)c1I` (configuration not stated) [Iocetamic acid] + CCCCNC(=O)OCC#CI [3-iodo-2-propynyl butylcarbamate (IPBC)] here?
A: 107 ± 18%

Q: What about the growth yield (72 h) of the same molecule?
A: 102 ± 11%

Q: With `C=CCC1(CC(C)C)C(=O)NC(=O)NC1=O` [Butalbital] + CCCCNC(=O)OCC#CI [3-iodo-2-propynyl butylcarbamate (IPBC)] as the molecule, how does the growth yield (40 h) read?
A: 85.6 ± 1.4%

Q: What about the growth yield (72 h) of the same molecule?
A: 93.2 ± 0.94%

Q: Which growth yield (40 h) does the source give for `CC(C)NNC(=O)c1ccncc1` [Iproniazide phosphate] + CCCCNC(=O)OCC#CI [3-iodo-2-propynyl butylcarbamate (IPBC)] here?
A: 89.3 ± 0.95%

Q: What about the growth yield (72 h) of the same molecule?
A: 99 ± 0.84%

Q: Which growth yield (40 h) does the source give for `CCN(CC)C(=O)N1CCN(C)CC1` [Diethylcarbamazine citrate] + CCCCNC(=O)OCC#CI [3-iodo-2-propynyl butylcarbamate (IPBC)] here?
A: 83.4 ± 2.4%

Q: And the growth yield (72 h)?
A: 94.1 ± 1.4%

Q: With `CCN(CC)CCOC(=O)C(c1ccccc1)c1ccccc1` [Adiphenine hydrochloride] + CCCCNC(=O)OCC#CI [3-iodo-2-propynyl butylcarbamate (IPBC)] as the molecule, how does the growth yield (40 h) read?
A: 87.2 ± 1.4%

Q: What about the growth yield (72 h) of the same molecule?
A: 92.8 ± 1.4%

Q: `CN(C)CCOC(c1ccccc1)c1ccccc1` [Diphenhydramine hydrochloride] + CCCCNC(=O)OCC#CI [3-iodo-2-propynyl butylcarbamate (IPBC)] was tested. Which growth yield (40 h) did it give?
A: 87.2 ± 2.1%

Q: What about the growth yield (72 h) of the same molecule?
A: 94 ± 2.1%

Q: With `CC/C(=C(\c1ccccc1)c1ccc(OCCN(C)C)cc1)c1ccccc1` [Tamoxifen citrate] + CCCCNC(=O)OCC#CI [3-iodo-2-propynyl butylcarbamate (IPBC)] as the molecule, how does the growth yield (40 h) read?
A: 3.34 ± 0.48%

Q: And the growth yield (72 h)?
A: 3.36 ± 0.63%

Q: With `CN(C)c1cc(NC(=O)CNC(C)(C)C)c(O)c2c1C[C@H]1C[C@H]3[C@H](N(C)C)C(O)=C(C(N)=O)C(=O)[C@@]3(O)C(O)=C1C2=O` [Tigecycline] + CCCCNC(=O)OCC#CI [3-iodo-2-propynyl butylcarbamate (IPBC)] as the molecule, how does the growth yield (40 h) read?
A: 80.7 ± 3.5%

Q: And the growth yield (72 h)?
A: 79 ± 2%

Q: With `CCN(CC)C(=S)SSC(=S)N(CC)CC` [Disulfiram] + CCCCNC(=O)OCC#CI [3-iodo-2-propynyl butylcarbamate (IPBC)] as the molecule, how does the growth yield (40 h) read?
A: 33.7 ± 3.8%

Q: And the growth yield (72 h)?
A: 92.4 ± 1.6%

Q: For `N=C(N)NC(=N)NCCc1ccccc1` [Phenformin hydrochloride] + CCCCNC(=O)OCC#CI [3-iodo-2-propynyl butylcarbamate (IPBC)], which growth yield (40 h) is on record?
A: 86.25 ± 0.48%

Q: And the growth yield (72 h)?
A: 92 ± 2.4%

Q: How did the growth yield (40 h) turn out when `Cc1ccc(-c2cc(C(F)(F)F)nn2-c2ccc(S(N)(=O)=O)cc2)cc1` [Celecoxib] + CCCCNC(=O)OCC#CI [3-iodo-2-propynyl butylcarbamate (IPBC)] was run?
A: 57.8 ± 0.64%

Q: What about the growth yield (72 h) of the same molecule?
A: 78.76 ± 0.73%

Q: How did the growth yield (40 h) turn out when `CCOC(=O)[C@H](CCc1ccccc1)N[C@@H](C)C(=O)N1[C@H](C(=O)O)C[C@@H]2CCC[C@@H]21` [Ramipril] + CCCCNC(=O)OCC#CI [3-iodo-2-propynyl butylcarbamate (IPBC)] was run?
A: 95 ± 3.2%

Q: And the growth yield (72 h)?
A: 96 ± 3.9%

Q: With `COc1ccc(C(Cl)=C(c2ccc(OC)cc2)c2ccc(OC)cc2)cc1` [Chlorotrianisene] + CCCCNC(=O)OCC#CI [3-iodo-2-propynyl butylcarbamate (IPBC)] as the molecule, how does the growth yield (40 h) read?
A: 103 ± 17%

Q: What about the growth yield (72 h) of the same molecule?
A: 101 ± 11%

Q: How did the growth yield (40 h) turn out when `CCCOc1cc(N)ccc1C(=O)OCCN(CC)CC` [Propoxycaine hydrochloride] + CCCCNC(=O)OCC#CI [3-iodo-2-propynyl butylcarbamate (IPBC)] was run?
A: 86.7%

Q: What about the growth yield (72 h) of the same molecule?
A: 88.73 ± 0.42%

Q: Which growth yield (40 h) does the source give for `CCCNC(=O)NS(=O)(=O)c1ccc(Cl)cc1` [Chlorpropamide] + CCCCNC(=O)OCC#CI [3-iodo-2-propynyl butylcarbamate (IPBC)] here?
A: 93.7 ± 4.1%

Q: And the growth yield (72 h)?
A: 102 ± 2.2%

Q: What does the source list for `CCC1(C)CC(=O)NC1=O` (configuration not stated) [Ethosuximide] + CCCCNC(=O)OCC#CI [3-iodo-2-propynyl butylcarbamate (IPBC)]?
A: growth yield (40 h): 94.8 ± 2.1%; growth yield (72 h): 97.85 ± 0.94%

Q: With `C[C@]12CC[C@@H]3c4ccc(OC(=O)N(CCCl)CCCl)cc4CC[C@H]3[C@@H]1CC[C@@H]2O` [Estramustine] + CCCCNC(=O)OCC#CI [3-iodo-2-propynyl butylcarbamate (IPBC)] as the molecule, how does the growth yield (40 h) read?
A: 97.8 ± 4.5%

Q: What about the growth yield (72 h) of the same molecule?
A: 98.1 ± 4.7%

Q: What does the source list for `Cc1cc(C2CCCCC2)n(O)c(=O)c1` [Ciclopirox ethanolamine] + CCCCNC(=O)OCC#CI [3-iodo-2-propynyl butylcarbamate (IPBC)]?
A: growth yield (40 h): 3.49 ± 0.32%; growth yield (72 h): 2.83 ± 0.32%

Q: `CC1(C)O[C@@H]2C[C@H]3[C@@H]4CCC5=CC(=O)C=C[C@]5(C)[C@H]4[C@@H](O)C[C@]3(C)[C@]2(C(=O)CO)O1` [Desonide] + CCCCNC(=O)OCC#CI [3-iodo-2-propynyl butylcarbamate (IPBC)] was tested. Which growth yield (40 h) did it give?
A: 107 ± 5.9%

Q: And the growth yield (72 h)?
A: 103 ± 3.9%

Q: Which growth yield (40 h) does the source give for `C[C@@H]1CC[C@H]2[C@@H](C)C(=O)O[C@@H]3O[C@@]4(C)CC[C@@H]1[C@]32OO4` [Artemisinin] + CCCCNC(=O)OCC#CI [3-iodo-2-propynyl butylcarbamate (IPBC)] here?
A: 32.4 ± 1.3%

Q: And the growth yield (72 h)?
A: 76.3 ± 1.1%
